Results as given in PubChem BioAssay AID504697 (The Scripps Research Institute Molecular Screening Center, 2011).
Activity calls are given as the source filed them.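 Rule for the calls: active = EC50 at or below 10 µM; inactive = EC50 above 10 µM.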

Experiment: fluorescence interference artefacts, compound only, dose response, artefact control for cardiac thin filament activator project, biochemical, no RTF in test wells (AID 504697);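 note: emission near 535 nm under roughly 485 nm excitation as for IANBD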
Settings: compound-only fluorescence in RTF assay buffer with Ca2+ (no RTF in test wells), artifact counterscreen

SMILES	EC50
COc1ccccc1NS(=O)(=O)c1cc(NC(=O)c2cc3ccccc3oc2=O)ccc1C	> 71.5 µM (inactive)
c1ccc2[nH]c3cc4ncnc4cc3nc2c1	17.9 µM (inactive)
O=C(NCc1ccc(Cl)cc1)C1CCN(c2cnccn2)CC1	> 71.4 µM (inactive)
CCOc1cc(N2CCOCC2)c(OCC)cc1NC(=O)CCS(=O)(=O)c1ccc(Cl)cc1	> 71.5 µM (inactive)
O=C(N/N=C/c1sc2ccccc2c1O)c1ccccc1	17.9 µM (inactive)
Cc1ccnc(N/C=C(\C#N)c2nc(-c3cccc(Br)c3)cs2)c1	1.59 µM (active)
COc1ccccc1/C=C/C=C1\Oc2c(ccc(O)c2CN2CCN(CCO)CC2)C1=O	3.63 µM (active)
COc1cc(/C=C(\C#N)c2nc3ccccc3[nH]2)cc(OC)c1O	11.1 µM (inactive)
O=c1[nH][nH]c(C(F)(F)F)c1C=Nc1cccc(Cl)c1	> 71.5 µM (inactive)
O=C(Nc1ccc(Cl)cn1)C1COc2ccccc2O1 (stereo not given)	> 71.5 µM (inactive)
COc1cccc(CC(NC(C)=O)C(=O)NC2CCN(c3nc(C)cc(C)c3C#N)CC2)c1OC (stereo not given)	> 71.5 µM (inactive)
Oc1ccc2ccc3cccc[n+]3c2c1	2.46 µM (active)
CC(C(=O)c1ccc(Br)cc1)[n+]1cccc2ccccc21 (stereo not given)	> 71.5 µM (inactive)
CCC[C@@H](CN1CCC[C@H]1CN1C(N)=NC[C@@H]1Cc1ccccc1)N1C[C@@H](Cc2ccccc2)N(CCCC2CCCC2)C1=N	> 71.4 µM (inactive)
CCOC(=O)N1CCN(C(=S)Nc2ccccc2C)CC1	> 71.4 µM (inactive)
